In all, about 110,000 compounds were measured (“z-score”: median about -0.1, highest 2% from about 2 on). Shown is part of a subset that was picked to be rich in the highest values. Active and inactive are the calls of the source.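 Rule for the calls: active = z-score in the third read window above 3 or below -3; inactive = the rest.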
What follows are compounds tested against Metabotropic glutamate receptor 8 (Rattus norvegicus) (UniProt P70579) (assay: rat mGluR8 modulators via GIRK flux, primary screen, cell-based, thallium flux, HTS (AID 488969)). Conditions: HEK293 rat mGluR8, GIRK (G protein-gated inwardly rectifying potassium channel) thallium flux, FluoZin2; at 10 µM; stronger effect = higher value; submaximal glutamate (EC20) added with thallium.
Chain of Metabotropic glutamate receptor 8 (Rattus norvegicus) (P70579 whole entry, looked up): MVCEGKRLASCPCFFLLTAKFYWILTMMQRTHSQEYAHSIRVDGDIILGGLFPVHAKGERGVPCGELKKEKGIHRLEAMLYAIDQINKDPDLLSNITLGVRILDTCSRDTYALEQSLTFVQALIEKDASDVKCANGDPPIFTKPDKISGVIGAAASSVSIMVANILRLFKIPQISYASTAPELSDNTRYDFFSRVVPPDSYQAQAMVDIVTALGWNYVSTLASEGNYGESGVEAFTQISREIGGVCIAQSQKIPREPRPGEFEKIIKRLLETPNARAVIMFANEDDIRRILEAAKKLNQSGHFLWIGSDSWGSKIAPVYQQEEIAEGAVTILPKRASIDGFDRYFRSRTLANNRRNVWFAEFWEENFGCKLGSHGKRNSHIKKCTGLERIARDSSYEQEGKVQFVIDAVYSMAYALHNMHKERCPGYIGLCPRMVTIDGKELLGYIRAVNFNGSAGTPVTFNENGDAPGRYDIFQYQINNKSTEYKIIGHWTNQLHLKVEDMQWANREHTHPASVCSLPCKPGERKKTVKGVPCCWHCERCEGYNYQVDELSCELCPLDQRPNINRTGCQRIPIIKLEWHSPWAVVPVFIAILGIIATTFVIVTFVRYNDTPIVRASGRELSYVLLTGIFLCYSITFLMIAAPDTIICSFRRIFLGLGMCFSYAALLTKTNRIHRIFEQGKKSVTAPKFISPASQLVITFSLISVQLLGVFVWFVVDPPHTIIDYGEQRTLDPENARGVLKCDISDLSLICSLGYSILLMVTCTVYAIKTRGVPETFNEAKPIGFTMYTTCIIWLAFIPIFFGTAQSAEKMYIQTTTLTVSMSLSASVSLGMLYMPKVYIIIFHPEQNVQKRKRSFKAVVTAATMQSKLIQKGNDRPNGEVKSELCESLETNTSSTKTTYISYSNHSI

Compound	z-score
CC12CCC(C(=O)N3CCc4ccccc43)(CC1=O)C2(C)C (centres undefined)	0.155
CCOC(=O)N1CCN(C(=O)C2CC(c3cc(OC)ccc3OC)=NO2)CC1 (centres undefined)	-0.594
CCCCC(=O)Nc1cc(C(=O)NCCc2ccccc2)ccc1Cl	0.145
CCOC(=O)c1c(NC(=S)NC)sc2c1CC(C)(C)SC2	12.5 (active)
COc1ccc2nc(/N=C\N(C)C)sc2c1	0.401
Cc1ccc(-c2nnc(SCC(=O)Nc3ccc4c(c3)OCCO4)n2N)cc1	14.1 (active)
O=c1cc(CN2CCN(CCO)CC2)c2cc3c(cc2o1)CCC3	0.804
CC(C)C(=O)NC(Nc1ccccc1F)C(Cl)(Cl)Cl (centres undefined)	-0.185
O=C(c1ccccc1)n1nc(-c2ccccc2)nc1NCc1ccco1	0.149
Cc1ccc(NCC(=O)Nc2cccc(S(=O)(=O)N(C)C)c2)c(Cl)c1	4.79 (active)
COc1ccccc1NC(=O)N(Cc1ccco1)Cc1cc2ccc(C)c(C)c2[nH]c1=O	-1.77
CC1CC(C)CN(C(=S)Nc2ccc(OC(F)F)cc2)C1 (centres undefined)	-0.115
O=C1C(Cl)=C(NCCCO)C(=O)c2ccccc21	-0.185
O=c1c2oc3ccccc3c2[nH]c(=S)n1-c1ccccc1	0.645
CCn1c(SCC(=O)c2cc(C)n(C)c2C)nnc1-c1ccccc1	0.0656
O=C(CCc1ccccc1)Nc1nnc(-c2cccs2)o1	0.129
CCc1ccc(-c2nc(CN3CCC(C(=O)NCCc4ccc(OC)c(OC)c4)CC3)c(C)o2)cc1	0.471
Cn1cccc1C1Nc2ccccc2NC2=C1C(=O)CC(C)(C)C2 (centres undefined)	-0.491
CC(=O)Nc1ccc(SCC(=O)c2cc(C)n(-c3ccccc3F)c2C)cc1	4.45 (active)
O=C(NCCCN1CCOCC1)c1ccc2c(=O)n(CCc3ccccc3)c(=O)[nH]c2c1	1.15
CCOC(=O)CSc1nnc(CNc2cccc(Cl)c2)n1C	1.12
O=C(O)c1cc2c(ccc3ccccc32)[nH]1	-0.467

Compound	z-score
O=C1CC(c2ccc3c(c2)OCO3)c2cc3c(cc2N1)OCCO3 (centres undefined)	0.0815
COC(=O)c1sc(NC(=O)COc2cccc(C)c2)nc1C	-0.0129
Cc1cc(NC(=O)CSc2nnc(-c3ccco3)o2)no1	0.184
N#CCCn1c(SCC(=O)Nc2ccc(N3CCOCC3)cc2)nc2ccccc21	2.51
C/C(=N\NC(=O)c1cccc(N/N=C(\C)c2ccccc2)c1)c1ccccc1	-0.529
COc1ccc(/C(C)=N/NC(=S)NCc2ccco2)cc1	4.34 (active)
Cc1cc(C)c(C)c(S(=O)(=O)NCc2ccc(C(=O)N3CCCCC3)cc2)c1C	0.249
O=C(CSc1nnc(-c2ccccn2)n1Cc1ccco1)c1ccccc1	1.88
CCn1c(CCn2ccnc2C)n[nH]c1=S	0.253
O=C(/C=C/c1ccccc1Cl)NCc1ccco1	-0.133
CCCn1c2c(c(O)c(C(=O)NCCCN(CC)CC)c1=O)CCCC2	0.585
CCC1CCCCN1C(=S)NC(=O)c1ccc([N+](=O)[O-])cc1 (centres undefined)	9.16 (active)
C=CCn1c(=S)[nH]c2sc3c(c2c1=O)CCC3	10.9 (active)
CCC1CCCCN1C(=S)Nc1ccc(C(C)=O)cc1 (centres undefined)	-0.196
CCOc1ccccc1-c1nc(-c2ccncc2)no1	0.0712
Cc1ccc(-n2nnnc2-c2nc3ccccc3s2)cc1	6.16 (active)
Cc1ccc(NC(=S)N/C(=N/S(=O)(=O)c2ccccc2)c2ccccc2)cc1	1.36
O=[N+]([O-])c1ccc(NC(=S)NCCc2ccc(F)cc2)cc1	1.65
O=C1c2oc3ccccc3c(=O)c2C(c2cccc(O)c2)N1c1ccccn1 (centres undefined)	-0.576
CC1=C(C(=O)Nc2ccccc2)C(c2ccco2)C(C#N)=C(SCC(=O)Nc2cccc(C)c2C)N1 (centres undefined)	0.693
N#Cc1c(N)nc2c3c(sc(=N)c2c1N)NC(=O)CC3c1ccccc1 (centres undefined)	-0.0395
CNC(=S)N/N=C(\C)c1ccc(C(C)(C)C)cc1	2.03

Compound	z-score
CCNC(=O)NC(=O)C(C)OC(=O)C1CCN(S(=O)(=O)c2ccc(C)c(C)c2)CC1 (centres undefined)	-0.143
Cc1c(C(=O)OC(C)C)sc(NC(=O)C2CCCO2)c1C(=O)OC(C)C (centres undefined)	-0.0386
O=C(c1ccc(O)cc1)c1ccc(Cl)cc1	-0.563
CCCC(=O)Nc1sc2c(c1C(=O)OC)C(C(=O)OC)CC2 (centres undefined)	-0.0731
CN(C1CCCCC1)S(=O)(=O)c1ccc2c(c1)c(=O)c(C(=O)N1CCc3ccccc3C1)cn2C	-1.33
COc1ccc(C2/C(=C(/O)c3ccccc3)C(=O)C(=O)N2CCO)cc1 (centres undefined)	-0.0153
Cc1ccc(NC(=O)c2ccc(COc3ccc4c(c3)CCC4)cc2)c(C)c1	3.36 (active)
Cn1c(=O)c2c(ncn2CC(=O)Nc2ccccc2)n(C)c1=O	0.318
S=c1[nH]nc(C2CC2c2ccc(Cl)cc2)n1-c1ccc(Cl)cc1 (centres undefined)	0.549
Cc1ccc(-n2c(N)c(C(=O)N3CCN(C)CC3)sc2=S)cc1	0.948
Cc1cc(C)cc(NS(=O)(=O)c2ccc(NC(=S)NC(=O)c3cccs3)cc2)c1	0.901
COc1ccc(S(=O)(=O)N(CC(=O)N2CCN(C)CC2)c2ccc(C)cc2)cc1OC	0.277
O=C(Nc1cccc2ccccc12)c1ccccc1NS(=O)(=O)c1cccc2cccnc12	-0.0553
Cc1cc(C(=O)CSc2n[nH]c(N)n2)c(C)n1-c1ccc(F)cc1	-0.628
Cc1cc(C(=O)NCC(=O)OCC(=O)N(C(C)C)C(C)C)ccc1[N+](=O)[O-]	-0.0582
O=C(O)CCC(=O)NC1CCCCC1	-0.0259
Cc1ccc(Cn2c(SCC(=O)N/N=C/c3ccc(C)o3)nc3ccccc32)cc1	-0.169
COc1cc(C(=S)N2CCCC2)cc(OC)c1O	0.304
CCCCC(=O)Nc1nc2ccc3nc(C)sc3c2s1	-0.125
c1ccc(OCCSc2nc3ccccc3[nH]2)cc1	2.69
O=C(NCC(=O)N(Cc1cccs1)C(C(=O)NC1CCCCC1)c1ccco1)c1cccs1 (centres undefined)	-0.518
CCNC(=O)C1CCCN1S(=O)(=O)c1ccc(OC)cc1 (centres undefined)	0.787

Compound	z-score
O=C(CCC(=O)Nc1ccccc1Cl)N/N=C/c1ccccc1	-0.0425
COc1cccc(-c2nnc(NC(=O)c3ccc(S(=O)(=O)N(CC(C)C)CC(C)C)cc3)o2)c1	-0.14
CCCCC1S/C(=N/N=C/c2ccc(OC)cc2)N(Cc2ccc(OC)cc2)C1=O (centres undefined)	-0.524
Cc1nnc(SCC(=O)NN2C(=O)NC3(CCCCC3)C2=O)s1	-0.0833
O=C1[C@@H]2[C@H](C(=O)N1Cc1ccco1)[C@H]1C=C[C@@H]2C1	-0.0939
Cn1c(Cc2ccccc2)nnc1SCC(=O)NC1CCCCC1	0.0891
CC(C)Sc1nc(C(F)(F)F)cc(=O)n1-c1ccccc1	0.426
O=c1c2ccccc2c(C=NCc2ccccn2)c(O)n1-c1ccccc1	9.73 (active)
COc1ccc(C)cc1S(=O)(=O)N(C)CC(=O)N1CCCCCC1	-0.534
Cc1c(Br)c([N+](=O)[O-])nn1C(C)C(=O)NCc1cccs1 (centres undefined)	-0.152
O=[N+]([O-])c1ccc(/C=N/NC(=S)Nc2ccccc2F)o1	6.05 (active)
CCCCNC(=O)CSc1nc2ccc(N3CCOCC3)cc2c(=O)n1CCc1ccccc1	1.19
Cc1ccc(-c2noc(CCC(=O)N(C)c3ccccc3C)n2)cc1	0.361
COc1cc(CNc2nc3ccccc3n2C)cc(OC)c1OC	-0.245
CCN(CC)S(=O)(=O)c1ccc(NC(=O)c2ccc(NS(C)(=O)=O)cc2)cc1	1.67
O=[N+]([O-])c1ccc(N2CCN(S(=O)(=O)c3ccc(Cl)cc3)CC2)cc1NCC1CCCO1 (centres undefined)	-0.211
O=S(=O)(Nc1ccc(N2CCCCC2)cc1)c1cccs1	-0.488
CC(=O)N1CN(C2CC(C)(C)NC(C)(C)C2)Cc2c1sc1c2CCCC1	0.426
COc1ccc(-c2nnn(CC(=O)N3CCN(c4ccccc4OC)CC3)n2)cc1	-0.289
Cc1nc(NCCc2ccc(F)cc2)c(C#N)c(C)c1[N+](=O)[O-]	-0.205
CCCC(=O)Nc1nnc(SCC)s1	0.0928
O=C(Nc1nccs1)C1C2/C=C\CCCCC21 (centres undefined)	0.175

Compound	z-score
N#CCCN(Cc1ccccc1)C(=S)Nc1ccccc1	-0.262
COc1ccc(/C=N/NC(=O)c2nc(-c3ccccc3)cc(-c3ccccc3)n2)cc1	8.06 (active)
N=c1n(Cc2ccccc2)c2ccccc2n1CC(O)c1ccccc1 (centres undefined)	0.899
Cn1c(SCC(=O)c2cc3ccccc3o2)nnc1-c1ccccc1	4.93 (active)
Cc1ccc(/C=N/n2c(COc3ccccc3)n[nH]c2=S)s1	3.29 (active)
COc1ccc(NC(=O)CCC(=O)N/N=C/c2ccc([N+](=O)[O-])s2)cc1	-0.189
Cc1ccc(C)c(NC(=S)NNC(=O)c2csc3c2CCC(C)C3)c1 (centres undefined)	13.8 (active)
Cc1sc2nc(CN3CCCC3)nc(N3CCN(S(=O)(=O)c4cccs4)CC3)c2c1C	4.12 (active)
CC(O)c1nc2ccccc2n1C1CCCCC1 (centres undefined)	6.36 (active)
CCOc1cc(N2CCOCC2)c(OCC)cc1NC(=O)COC(=O)c1cccc2ccccc12	-0.0215
Nc1ccccc1NC(=O)c1ccccc1N	0.194
Cc1ccc(C(=O)OCC(=O)N2CC(=O)Nc3ccccc32)s1	0.331
Cc1ccc(NC(=O)NNC(=O)c2cccs2)cc1	0.53
CN(C)CCCOc1ccc(C(C)(C)c2ccccc2)cc1	3.07 (active)
Cn1c(=O)cc(OCCCC(=O)Nc2ccc3c(c2)OCCO3)c2ccccc21	-0.101
O=C(CN1CCN(c2ccccc2)CC1)Nc1ccc(-n2cnnn2)cc1	0.659
Cc1c(C(=O)NCC2COc3ccccc3O2)oc2ccc(S(=O)(=O)N(C)C3CCCCC3)cc12 (centres undefined)	-0.0918
C/C=C(\C)c1nnc(NC(=O)c2ccco2)s1	-0.358
CCn1c(C)c(C2=CCN(S(=O)(=O)c3ccc(C)cc3)CC2)c2ccccc21	0.0891
CCC(C(=O)Nc1nc(C)cs1)c1ccccc1 (centres undefined)	-0.691
COc1cc(CNc2ccccc2SC)ccc1O	1.58

Reference: PubChem BioAssay AID488969 (Vanderbilt High Throughput Screening Facility, 2010)
